Tested on: Chordin-like protein 2 (CHRDL2)
Test: CHRDL2 small-molecule binders, primary screen, biochemical, small-molecule microarray, 635 nm fluorescence (AID 1126);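 also: printed compound slides probed with Chrdl2 protein at 4 µg/mL for 1 h at 4 C; score merges 667 nm emission intensity with signal to noise over three replicate slides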
Conditions: small-molecule microarray binding, fluorescence 635 nm; higher = more signal

First: CCOC(=O)C[C@H]1[C@H](OC(=O)c2ccccc2-c2ccccc2)[C@@H](NC(=O)c2ccc(-c3ccccc3)cc2)c2cc(OCCCO)ccc2N1C(=O)c1ccc2ccccc2n1
Second: C=CCC(OC(C)=O)[C@@H]1[C@@H](N(Cc2cccc3ccccc23)C(=O)Cc2ccc(OC)cc2)c2cc(OCCCO)ccc2N1C(=O)c1ccc2ccccc2n1 (some centres undefined)
The composite z-score of the first is higher: 0.304 for the first, 0.173 for the second.

First: C=CCC(OC(C)=O)[C@@H]1[C@@H](N(Cc2ccc(-c3ccccc3)cc2)C(=O)Cc2ccc(F)cc2)c2cc(OCCCO)ccc2N1C(=O)Cc1ccc(OC)cc1 (some centres undefined)
Second: O=C1N(Cc2ccccc2)c2ccccc2[C@@H]2OC(c3ccc(OCCCO)cc3)=N[C@]12Cc1ccccc1
The composite z-score of the first is lower: -0.0031 for the first, 0.29 for the second.

Going from `O=C(NCC(F)(F)F)[C@@H]1c2ccccc2C(=O)N(Cc2ccc(OC(F)(F)F)cc2)[C@H]1c1ccc(CO)cc1` to `O=C1O[C@H](c2ccccc2)[C@H](c2ccccc2)N2[C@H]1[C@@H](C(=O)Nc1nc3ccccc3s1)[C@]1(C(=O)Nc3ccccc31)[C@H]2c1ccc(OCCO)cc1`, the composite z-score rises from -0.374 to 0.608.

Going from `COC(=O)CCCCCCC(=O)Nc1ccc(NC(=O)CCCC[P+](c2ccccc2)(c2ccccc2)c2ccccc2)cc1` to `CN(C)C(=O)[C@@]1(CCS(=O)(=O)c2ccccc2)N=C(c2ccc(OCCCO)cc2)O[C@H]1c1ccccc1`, the composite z-score falls from 1.26 to -0.98.

First: CCCCCCc1nc(C2CC2)cc2c1[Si](C(C)C)(C(C)C)OC2
Second: CCCCCCc1nc(-c2cc(C)c(OC)c(C)c2)c(C)c2c1[Si](C(C)C)(C(C)C)OC2
The composite z-score of the first is lower: -0.463 for the first, 0.574 for the second.

First: C=C(/C(=C/C[C@H](OC(=O)c1ccncc1)c1ccc(CO)o1)c1cc(C(=O)OC)ccc1OC)C(C)C
Second: C=C(COC)/C(=C/C[C@H](OC(=O)c1ccncc1)c1ccccc1OCCO)c1cnc2ccccc2c1
The composite z-score of the first is lower: 0.85 for the first, 0.951 for the second.

Compared with `O=C1OCCC/C=C\[C@H]2OC34C=CCN(CCN5CCOCC5)C(=O)[C@H]3N(CCCCCCO)C(=O)[C@@H]4C12` (some centres undefined), `CC(CO)N1C(=O)[C@@H]2[C@H]3C(=O)OCC=C[C@H]3OC23C=CCN(CCN2CCOCC2)C(=O)[C@@H]13` (some centres undefined) is higher in composite z-score: -0.394 for the first, -0.235 for the second.

First: O=C1C2C=CC(C(O)c3ccc(Br)cc3)N(Nc3ccccc3F)C2C(=O)N1c1ccccc1 (centres undefined)
Second: N#Cc1ccc(C(O)C2C=CC3C(=O)N(c4ccccc4)C(=O)C3N2Nc2ccccc2)cc1 (centres undefined)
The composite z-score of the first is higher: 0.0957 for the first, -0.111 for the second.

First: CCCCC(=C=CC[C@@H](O)c1ccccc1OCCO)C[C@@H](O)COCc1ccccc1
Second: COCCCNC(=O)[C@@]1(Cc2ccccc2CN=[N+]=[N-])N=C(c2ccc(OCCCO)cc2)O[C@H]1c1ccccc1
The composite z-score of the first is lower: -0.893 for the first, -0.751 for the second.

Compared with `O=C1O[C@@H](c2ccccc2)[C@@H](c2ccccc2)N2[C@@H](c3ccc(O)cc3)[C@]3(C(=O)Nc4ccc(C#CC5=CCCCC5)cc43)[C@@H](C(=O)NC[C@H](O)c3ccccc3)[C@H]12`, `NC(=O)NCC#Cc1ccc2c(c1)[C@]1(C(=O)N2)[C@H](C(=O)NC[C@H](O)c2ccccc2)[C@H]2C(=O)O[C@H](c3ccccc3)[C@H](c3ccccc3)N2[C@@H]1c1ccc(OCCO)cc1` is lower in composite z-score: 1.13 for the first, -0.0806 for the second.

Compared with `CC(C)N1CC=CC23O[C@@H]4C=CCOC(=O)[C@@H]4[C@H]2C(=O)N(CCCO)[C@@H]3C1=O` (some centres undefined), `CCCCN1CC=CC23O[C@@H]4/C=C\CCC(C)OC(=O)C4[C@H]2C(=O)N(C(CO)C(C)C)[C@@H]3C1=O` (some centres undefined) is higher in composite z-score: -0.73 for the first, 0.212 for the second.

First: C=CCN1Cc2ccccc2[C@H]2OC(c3ccc(OCCCO)cc3)=N[C@@]2(CC=C)C1=O
Second: [N-]=[N+]=NCc1ccccc1[C@H]1OC(c2ccc(OCCCO)cc2)=N[C@@]1(CCS(=O)(=O)c1ccccc1)C(=O)N1CCCCC1
The composite z-score of the first is higher: 1.39 for the first, -0.565 for the second.

First: CO[C@H]1O[C@H](CO)[C@@H](OC(=O)Nc2ccc3c(c2)OCO3)[C@H](OC(=O)c2cc3ccccc3[nH]2)[C@H]1OC(=O)c1cc2ccccc2[nH]1
Second: CCOC(=O)c1ccc(NC(=O)O[C@H]2[C@H](OC(=O)Nc3ccc4c(c3)OCO4)[C@@H](OC(=O)Nc3ccc4c(c3)OCO4)[C@@H](OC)O[C@@H]2CO)cc1
The composite z-score of the first is higher: 0.725 for the first, 0.0612 for the second.

Going from `COC(=O)[C@@]1(Cc2ccccc2)[C@H]2c3cc(C(=O)N(C)C)n(CCc4ccc(O)c(OC)c4)c3C[C@H]2CN1C(=O)c1ccccc1` to `CN1C(=O)C2C=CC(C(O)COCc3ccccc3)N(N(c3ccccc3)c3ccccc3)C2C1=O` (centres undefined), the composite z-score falls from 0.314 to -0.571.

`CC(c1ccccc1)C(O)C1C=CC2C(=O)N(c3ccccc3)C(=O)C2N1Nc1ccc([N+](=O)[O-])cc1` (centres undefined) showed a composite z-score of -0.661.
